We go through three sequences from article PMC11006913.

Positions count from the first letter of the chain named.

Test in all cases: PBM; 200 nM protein, PBS
What all share (conditions): dsDNA, one strand shown

In assay [1] the target is HESX1 (Homo sapiens, UniProt Q9UBX0 95-180, R165K).
For assay [2], the target named is HOXA7 (Homo sapiens, UniProt P31268 116-202).
In the next assay the target is T1, VENTX (Homo sapiens, UniProt O95231 78-163, Y115F).
T1 sequence: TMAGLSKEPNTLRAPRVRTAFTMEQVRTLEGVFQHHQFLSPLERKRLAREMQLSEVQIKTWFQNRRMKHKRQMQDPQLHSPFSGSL

For assay [3], the target named is HOXB6 (Homo sapiens, UniProt P17509 132-218, K202E).
Chain of HOXB6 (Homo sapiens, UniProt P17509 132-218, K202E) (P17509 132-218 K202E): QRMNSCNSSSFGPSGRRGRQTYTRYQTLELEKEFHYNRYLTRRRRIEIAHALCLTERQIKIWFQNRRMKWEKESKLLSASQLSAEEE
For assay [4], the target named is HESX1 (Homo sapiens, UniProt Q9UBX0 95-180).
Chain of HESX1 (Homo sapiens, UniProt Q9UBX0 95-180) (Q9UBX0 95-180): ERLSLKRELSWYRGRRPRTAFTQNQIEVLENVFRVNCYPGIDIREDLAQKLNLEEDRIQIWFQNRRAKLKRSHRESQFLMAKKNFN
Assay [5] concerns the target HOXA2 (Homo sapiens, UniProt O43364 129-215, R185T).
Assay [6] deals with MSX2 (Homo sapiens, UniProt P35548 130-214, R199I).
Chain of MSX2 (Homo sapiens, UniProt P35548 130-214, R199I) (P35548 130-214 R199I): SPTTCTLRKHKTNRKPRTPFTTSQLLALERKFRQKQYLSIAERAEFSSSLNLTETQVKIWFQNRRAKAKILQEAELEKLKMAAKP
For assay [7], the target named is HOXA2 (Homo sapiens, UniProt O43364 129-215, R185K).
Chain of HOXA2 (Homo sapiens, UniProt O43364 129-215, R185K) (O43364 129-215 R185K): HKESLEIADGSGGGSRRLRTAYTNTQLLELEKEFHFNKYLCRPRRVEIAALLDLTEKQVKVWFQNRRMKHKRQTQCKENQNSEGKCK
Assay [8] addresses MSX2 (Homo sapiens, UniProt P35548 130-214).
The target in assay [9] is HESX1 (Homo sapiens, UniProt Q9UBX0 95-180, R109Q).
Chain of HESX1 (Homo sapiens, UniProt Q9UBX0 95-180, R109Q) (Q9UBX0 95-180 R109Q): as the sequence (Q9UBX0 95-180) above, with R15Q counted along it
For assay [10], the target named is HESX1 (Homo sapiens, UniProt Q9UBX0 95-180, P111T).
Chain of HESX1 (Homo sapiens, UniProt Q9UBX0 95-180, P111T) (Q9UBX0 95-180 P111T): as the sequence (Q9UBX0 95-180) above, with P17T counted along it
Assay [11] addresses MSX2 (Homo sapiens, UniProt P35548 130-214, F161Y).
Assay [12] addresses HESX1 (Homo sapiens, UniProt Q9UBX0 95-180, F115L).
Assay [13] concerns the target HOXA2 (Homo sapiens, UniProt O43364 129-215, Y150S).
Assay [14] has as its target HOXA7 (Homo sapiens, UniProt P31268 116-202, W177C).
Assay [15] has as its target HOXA2 (Homo sapiens, UniProt O43364 129-215).
The target in assay [16] is HOXB6 (Homo sapiens, UniProt P17509 132-218).
Chain of HOXB6 (Homo sapiens, UniProt P17509 132-218) (P17509 132-218): as the sequence (P17509 132-218 K202E) above, with E71K counted along it
For assay [17], the target named is ALX1 (Homo sapiens, UniProt Q15699 118-204, L144V).
Chain of ALX1 (Homo sapiens, UniProt Q15699 118-204, L144V) (Q15699 118-204 L144V): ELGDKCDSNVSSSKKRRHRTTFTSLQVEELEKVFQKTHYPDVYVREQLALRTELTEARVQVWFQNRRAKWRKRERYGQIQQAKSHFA
Assay [18] deals with ALX3 (Homo sapiens, UniProt O95076 139-225, N203Q).
Chain of ALX3 (Homo sapiens, UniProt O95076 139-225, N203Q) (O95076 139-225 N203Q): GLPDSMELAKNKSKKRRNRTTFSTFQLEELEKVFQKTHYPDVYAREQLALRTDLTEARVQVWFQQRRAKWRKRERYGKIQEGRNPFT
For assay [19], the target named is ALX1 (Homo sapiens, UniProt Q15699 118-204, L144R).
Chain of ALX1 (Homo sapiens, UniProt Q15699 118-204, L144R) (Q15699 118-204 L144R): as the sequence (Q15699 118-204 L144V) above, with V27R counted along it
The target of assay [20] is ALX3 (Homo sapiens, UniProt O95076 139-225).
Chain of ALX3 (Homo sapiens, UniProt O95076 139-225) (O95076 139-225): as the sequence (O95076 139-225 N203Q) above, with Q65N counted along it
In assay [21] the target is ALX3 (Homo sapiens, UniProt O95076 139-225, L168Q).
Chain of ALX3 (Homo sapiens, UniProt O95076 139-225, L168Q) (O95076 139-225 L168Q): as the sequence (O95076 139-225 N203Q) above, with L30Q, Q65N counted along it
The target of assay [22] is ALX3 (Homo sapiens, UniProt O95076 139-225, L168V).
Chain of ALX3 (Homo sapiens, UniProt O95076 139-225, L168V) (O95076 139-225 L168V): as the sequence (O95076 139-225 N203Q) above, with L30V, Q65N counted along it
Assay [23] addresses ALX1 (Homo sapiens, UniProt Q15699 118-204).
Assay [24] addresses ALX3 (Homo sapiens, UniProt O95076 139-225, N203S).
The target in assay [25] is CRX (Homo sapiens, UniProt O43186 26-111).
Chain of CRX (Homo sapiens, UniProt O43186 26-111) (O43186 26-111): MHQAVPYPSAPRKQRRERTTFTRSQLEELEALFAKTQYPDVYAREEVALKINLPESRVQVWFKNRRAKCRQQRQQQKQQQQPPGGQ
In assay [26] the target is T2, PAX4 (Homo sapiens, UniProt O43316 9-242, R200K).
T2 sequence: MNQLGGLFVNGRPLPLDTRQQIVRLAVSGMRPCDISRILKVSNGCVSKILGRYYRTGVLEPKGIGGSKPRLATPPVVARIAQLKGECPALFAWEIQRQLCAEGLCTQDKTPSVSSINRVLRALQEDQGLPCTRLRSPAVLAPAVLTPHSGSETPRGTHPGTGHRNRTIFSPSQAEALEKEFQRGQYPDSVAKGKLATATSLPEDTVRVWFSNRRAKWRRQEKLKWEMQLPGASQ

For assay [27], the target named is T3, PAX4 (Homo sapiens, UniProt O43316 9-242).
T3 sequence: T2 sequence with K192R

The target in assay [28] is CRX (Homo sapiens, UniProt O43186 26-111, E42D).
Chain of CRX (Homo sapiens, UniProt O43186 26-111, E42D) (O43186 26-111 E42D): as the sequence (O43186 26-111) above, with E17D counted along it
Assay [29] deals with T4, PAX4 (Homo sapiens, UniProt O43316 9-242, R200Q).
T4 sequence: T2 sequence with K192Q

Assay [30] concerns the target T5, PAX4 (Homo sapiens, UniProt O43316 9-242, F177V).
T5 sequence: T2 sequence with F169V, K192R

In assay [31] the target is T6, PAX4 (Homo sapiens, UniProt O43316 9-242, F177Y).
T6 sequence: T2 sequence with F169Y, K192R

Assay [32] deals with T7, PAX4 (Homo sapiens, UniProt O43316 9-242, R227W).
T7 sequence: T2 sequence with K192R, R219W

The target of assay [33] is CRX (Homo sapiens, UniProt O43186 26-111, R41L).
Chain of CRX (Homo sapiens, UniProt O43186 26-111, R41L) (O43186 26-111 R41L): as the sequence (O43186 26-111) above, with R16L counted along it

Chain of HESX1 (Homo sapiens, UniProt Q9UBX0 95-180, R165K) (Q9UBX0 95-180 R165K): as the sequence (Q9UBX0 95-180) above, with R71K counted along it
Chain of HESX1 (Homo sapiens, UniProt Q9UBX0 95-180, F115L) (Q9UBX0 95-180 F115L): as the sequence (Q9UBX0 95-180) above, with F21L counted along it
Chain of HOXA7 (Homo sapiens, UniProt P31268 116-202) (P31268 116-202): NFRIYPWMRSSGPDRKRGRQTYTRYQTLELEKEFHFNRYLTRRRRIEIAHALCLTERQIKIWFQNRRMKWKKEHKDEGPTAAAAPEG
Chain of HOXA7 (Homo sapiens, UniProt P31268 116-202, W177C) (P31268 116-202 W177C): as the sequence (P31268 116-202) above, with W62C counted along it
Chain of HOXA2 (Homo sapiens, UniProt O43364 129-215, R185T) (O43364 129-215 R185T): as the sequence (O43364 129-215 R185K) above, with K57T counted along it
Chain of ALX1 (Homo sapiens, UniProt Q15699 118-204) (Q15699 118-204): as the sequence (Q15699 118-204 L144V) above, with V27L counted along it
Chain of MSX2 (Homo sapiens, UniProt P35548 130-214, F161Y) (P35548 130-214 F161Y): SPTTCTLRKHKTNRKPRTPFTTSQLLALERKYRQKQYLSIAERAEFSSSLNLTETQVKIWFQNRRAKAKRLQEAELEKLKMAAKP
Chain of ALX3 (Homo sapiens, UniProt O95076 139-225, N203S) (O95076 139-225 N203S): as the sequence (O95076 139-225 N203Q) above, with Q65S counted along it
Chain of HOXA2 (Homo sapiens, UniProt O43364 129-215, Y150S) (O43364 129-215 Y150S): as the sequence (O43364 129-215 R185K) above, with Y22S, K57R counted along it
Chain of HOXA2 (Homo sapiens, UniProt O43364 129-215) (O43364 129-215): as the sequence (O43364 129-215 R185K) above, with K57R counted along it
Chain of MSX2 (Homo sapiens, UniProt P35548 130-214) (P35548 130-214): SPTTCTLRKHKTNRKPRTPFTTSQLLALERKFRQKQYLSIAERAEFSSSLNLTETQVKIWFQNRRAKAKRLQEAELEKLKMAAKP

Turning to CGCAATTA, the binding signal in the assay with HESX1 [1] is 11.6 upbm affinity estimate (log intensity, higher = more binding, comparable within an allelic series); in the assay with HOXA7 [2], 11.2 upbm affinity estimate (log intensity, higher = more binding, comparable within an allelic series); in the assay with VENTX, 11.4 upbm affinity estimate (log intensity, higher = more binding, comparable within an allelic series); with HOXB6 [3], 9.82 upbm affinity estimate (log intensity, higher = more binding, comparable within an allelic series); in the assay with HESX1 [4] it was 11.8 upbm affinity estimate (log intensity, higher = more binding, comparable within an allelic series); in the assay with HOXA2 [5], 12.4 upbm affinity estimate (log intensity, higher = more binding, comparable within an allelic series). The binding signal with MSX2 [6] was 12.6 upbm affinity estimate (log intensity, higher = more binding, comparable within an allelic series); with HOXA2 [7] it was 13.1 upbm affinity estimate (log intensity, higher = more binding, comparable within an allelic series); in the assay with MSX2 [8], 13.7 upbm affinity estimate (log intensity, higher = more binding, comparable within an allelic series); in the assay with HESX1 [9], 8.21 upbm affinity estimate (log intensity, higher = more binding, comparable within an allelic series); in the assay with HESX1 [10] it was 10.1 upbm affinity estimate (log intensity, higher = more binding, comparable within an allelic series); with MSX2 [11], 13.4 upbm affinity estimate (log intensity, higher = more binding, comparable within an allelic series). Moreover, the binding signal with HESX1 [12] is 7.22 upbm affinity estimate (log intensity, higher = more binding, comparable within an allelic series); in the assay with HOXA2 [13] it was 10.7 upbm affinity estimate (log intensity, higher = more binding, comparable within an allelic series); with HOXA7 [14] it was 8.67 upbm affinity estimate (log intensity, higher = more binding, comparable within an allelic series); with HOXA2 [15], 12.1 upbm affinity estimate (log intensity, higher = more binding, comparable within an allelic series); with HOXB6 [16], 11.7 upbm affinity estimate (log intensity, higher = more binding, comparable within an allelic series).

For the sequence CCGAGCCG, the binding signal with HESX1 [1] was 6.36 upbm affinity estimate (log intensity, higher = more binding, comparable within an allelic series); with HOXA7 [2] it was 8.34 upbm affinity estimate (log intensity, higher = more binding, comparable within an allelic series); with HESX1 [4], 6.14 upbm affinity estimate (log intensity, higher = more binding, comparable within an allelic series); with ALX1 [17], 6.19 upbm affinity estimate (log intensity, higher = more binding, comparable within an allelic series); in the assay with ALX3 [18], 7.62 upbm affinity estimate (log intensity, higher = more binding, comparable within an allelic series); with ALX1 [19], 6.2 upbm affinity estimate (log intensity, higher = more binding, comparable within an allelic series). For the same sequence, the binding signal in the assay with ALX3 [20] is 7.46 upbm affinity estimate (log intensity, higher = more binding, comparable within an allelic series); in the assay with HESX1 [9] it was 6.38 upbm affinity estimate (log intensity, higher = more binding, comparable within an allelic series); with ALX3 [21] it was 7.56 upbm affinity estimate (log intensity, higher = more binding, comparable within an allelic series); with HESX1 [10], 6.22 upbm affinity estimate (log intensity, higher = more binding, comparable within an allelic series); in the assay with ALX3 [22] it was 7.69 upbm affinity estimate (log intensity, higher = more binding, comparable within an allelic series); in the assay with HESX1 [12], 6.62 upbm affinity estimate (log intensity, higher = more binding, comparable within an allelic series). Also, the binding signal in the assay with HOXA7 [14] is 8.22 upbm affinity estimate (log intensity, higher = more binding, comparable within an allelic series); with ALX1 [23], 6.32 upbm affinity estimate (log intensity, higher = more binding, comparable within an allelic series); in the assay with ALX3 [24] it was 7.67 upbm affinity estimate (log intensity, higher = more binding, comparable within an allelic series).

Turning to AGAGCGCG, the binding signal with HESX1 [1] is 6.51 upbm affinity estimate (log intensity, higher = more binding, comparable within an allelic series); with CRX [25], 8.2 upbm affinity estimate (log intensity, higher = more binding, comparable within an allelic series); in the assay with PAX4 [26], 9.35 upbm affinity estimate (log intensity, higher = more binding, comparable within an allelic series); with PAX4 [27], 9.24 upbm affinity estimate (log intensity, higher = more binding, comparable within an allelic series); in the assay with HESX1 [4] it was 6.38 upbm affinity estimate (log intensity, higher = more binding, comparable within an allelic series); with CRX [28], 8.22 upbm affinity estimate (log intensity, higher = more binding, comparable within an allelic series). The binding signal with PAX4 [29] is 9.35 upbm affinity estimate (log intensity, higher = more binding, comparable within an allelic series); with PAX4 [30] it was 9.32 upbm affinity estimate (log intensity, higher = more binding, comparable within an allelic series); in the assay with PAX4 [31], 9.31 upbm affinity estimate (log intensity, higher = more binding, comparable within an allelic series); in the assay with HESX1 [9], 6.56 upbm affinity estimate (log intensity, higher = more binding, comparable within an allelic series); in the assay with HESX1 [10], 6.61 upbm affinity estimate (log intensity, higher = more binding, comparable within an allelic series); with HESX1 [12], 6.46 upbm affinity estimate (log intensity, higher = more binding, comparable within an allelic series). Also, the binding signal with PAX4 [32] is 9.39 upbm affinity estimate (log intensity, higher = more binding, comparable within an allelic series); in the assay with CRX [33] it was 8.22 upbm affinity estimate (log intensity, higher = more binding, comparable within an allelic series).
